Assay results reported in PubChem BioAssay.
The source made the active and inactive calls.

Columns and labels:
[1] = compound effects on lung adenocarcinoma cell viability – A549, calcein-AM fluorescence, 48 h, basal, profiling panel (AID 1162); conditions: higher = more signal
[2] = compound effects on differentiated 3T3-L1 adipocyte viability – cell-based, 3T3-L1 adipocytes, calcein-AM fluorescence, 48 h, basal, profiling panel (AID 1163); conditions: 3T3-L1 adipocytes viability, higher = more signal
[3] = compound effects on hepatocellular carcinoma cell viability – HepG2, calcein-AM fluorescence, 48 h, basal, profiling panel (AID 1164); conditions: higher = more signal
[4] = compound effects on multiple myeloma cell viability – MM1S, calcein-AM fluorescence, 48 h, basal, profiling panel (AID 1165); conditions: higher = more signal
[5] = calcein-AM signal in unstimulated myeloma cells – cell-based, calcein-AM fluorescence, 48 h, PK04 Diversity Set, profiling panel (AID 1166); conditions: RPMI8226 myeloma viability, higher = more signal;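 further: cells grown under basal conditions without added stimulus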
[6] = JC-1 mitochondrial signal, unstimulated HepG2 cells – cell-based, JC-1 fluorescence, 24 h, 100 nL compound, profiling panel (AID 1167); conditions: HepG2 mitochondrial potential, higher = more signal
[7] = JC-1 mitochondrial signal, unstimulated adipocytes – cell-based, JC-1 fluorescence, 3T3-L1 adipocytes, 24 h, 100 nL compound, profiling panel (AID 1168); conditions: JC-1 mitochondrial fluorescence, higher = more signal, called active from +8 up or from −8 down
[8] = JC-1 mitochondrial signal, unstimulated myeloma cells – cell-based, JC-1 fluorescence, RPMI8226, 24 h, 100 nL compound, profiling panel (AID 1169); conditions: JC-1 mitochondrial potential fluorescence, higher = more signal
[9] = JC-1 mitochondrial signal, unstimulated MM1S myeloma – cell-based, JC-1 fluorescence, 24 h, 100 nL compound, profiling panel (AID 1170); conditions: MM1S mitochondrial potential, higher = more signal
[10] = resazurin metabolic signal in A549 cells – cell-based, resazurin fluorescence, 24 h, PK04 Diversity Set, profiling panel (AID 1171); conditions: A549 viability, higher = more signal, called active from +8 up or from −8 down
Further: test concentration not given here.

Structure (SMILES) | z-score [1] | z-score [2] | z-score [3] | z-score [4] | z-score [5] | z-score [6] | z-score [7] | z-score [8] | z-score [9] | z-score [10]
CO[C@H]1O[C@H](CO)[C@@H](OC(=O)Nc2ccc(C(F)(F)F)cc2)[C@H](OC(=O)Nc2ccc3c(c2)OCO3)[C@H]1OC(=O)Nc1ccc2c(c1)OCO2 | -2.28 | 0.758 | -2.3 | -2.85 | -2.66 | -0.17 | 0.298 (inactive) | -0.999 | -1.01 | -3.17 (inactive)
CC1CC/C=C\[C@H]2OC34C=CCN(c5ccc6ccccc6c5)C(=O)[C@H]3N(C(CO)C(C)C)C(=O)[C@@H]4C2C(=O)O1 (stereo not given in full) | 0.534 | -0.443 | 0.468 | 0.36 | 0.251 | 0.356 | -0.328 (inactive) | 0.145 | -0.158 | -0.294 (inactive)
CC(C)N1CC=CC23O[C@@H]4C=CCCOC(=O)C4[C@H]2C(=O)N(CCO)[C@@H]3C1=O (stereo not given in full) | -0.555 | -0.0175 | -2.03 | 0.506 | 0.0275 | -0.333 | 0.5 (inactive) | 1 | 0.862 | 1.06 (inactive)
O=C1O[C@@H](c2ccccc2)[C@@H](c2ccccc2)N2[C@@H](c3ccc(O)cc3)[C@]3(C(=O)Nc4ccccc43)[C@@H](C(=O)Nc3nc4ccccc4s3)[C@H]12 | -2.07 | 0.353 | -1.49 | -3.37 | -4.55 | -3.64 | 0.169 (inactive) | -1.23 | -1.76 | -1.9 (inactive)
COC(=O)[C@@]1(Cc2ccc(OC)cc2)[C@H]2c3cc(C(=O)N4CCCC4)n(CCc4cc5ccccc5[nH]4)c3C[C@H]2CN1C(=O)c1ccccc1 | -0.596 | -0.0596 | 0.471 | -0.574 | -1.84 | 0.877 | -0.538 (inactive) | -0.922 | -1.1 | -0.0485 (inactive)
COc1ccc(C#Cc2ccc3c(c2)[C@]2(C(=O)N3)[C@H](C(=O)N3CCc4cc(OC)c(OC)cc4C3)[C@H]3C(=O)O[C@H](c4ccccc4)[C@H](c4ccccc4)N3[C@@H]2c2ccc(O)cc2)cc1 | -0.522 | -0.163 | 0.615 | -0.229 | -0.293 | -1.43 | 1.72 (inactive) | -0.356 | -1.09 | -0.297 (inactive)
COc1cc2c(cc1OC)CN(C(=O)[C@H]1[C@@H]3C(=O)O[C@@H](c4ccccc4)[C@@H](c4ccccc4)N3[C@@H](c3ccc(OCCO)cc3)[C@]13C(=O)Nc1ccc(C#CCCO)cc13)CC2 | 0.269 | -0.16 | -0.142 | -0.0509 | 0.77 | -1.21 | 0.764 (inactive) | -0.453 | -1.07 | 0.604 (inactive)
COc1ccc([Si](C)(C)[C@H]2[C@H](CCO)O[C@@]3(C(=O)N(Cc4cccc(N5CCCCC5=O)c4)c4ccccc43)[C@@H]2C)cc1 | -1.38 | -0.865 | -4.36 | -2.73 | -4.35 | -1.59 | 0.0395 (inactive) | -1.1 | -2.09 | -2.95 (inactive)
C=CCN1C(=O)[C@@]2(O[C@@H](CCn3cc([C@H](O)c4ccccc4)nn3)[C@H]([Si](C)(C)c3ccc(OC)cc3)[C@H]2C)c2ccccc21 | -1.05 | 0.432 | -1.49 | -2.7 | -4.27 | 1.06 | -0.644 (inactive) | -0.967 | -0.364 | -1.76 (inactive)
CCOC(=O)C1=CC[C@@H](c2ccccc2)N(S(=O)(=O)c2ccc(C)cc2)C1 | -0.747 | -0.384 | -0.165 | -1.22 | -1.62 | 0.546 | -1.07 (inactive) | 0.84 | -0.977 | -0.145 (inactive)
COc1cc(CO)cc(I)c1O[C@H]1C=C(C(=O)NCCO)C[C@@H](N(Cc2ccc(F)cc2)C(=O)C2CCCO2)[C@@H]1O (stereo not given in full) | 0.656 | 0.284 | 0.364 | 0.87 | 0.577 | 1.04 | 0.195 (inactive) | -0.899 | 0.578 | -0.409 (inactive)
COC(=O)C1(Cc2ccccc2)C=C2C(=C(c3ccccc3)C(=O)C2C)CN1 (stereo not given) | -0.874 | 0.24 | -0.515 | -0.451 | -0.91 | -0.832 | -1.12 (inactive) | 0.213 | -0.291 | -0.358 (inactive)
CCCN1C(=O)[C@]2(Cc3ccccc3)N=C(c3ccc(OCCCO)cc3)O[C@@H]2c2ccccc21 | 0.0649 | 0.932 | -1.26 | -1.26 | -4.03 | 0.596 | 2.77 (inactive) | -1.21 | -1.1 | -0.593 (inactive)
CC(C)(C)OC(=O)CC[C@@]1(C(=O)O)N=C(c2ccc(OCCCO)cc2)O[C@@H]1c1ccccc1 | -0.662 | -0.982 | -0.289 | -0.764 | 0.335 | -0.602 | -0.445 (inactive) | 0.855 | -0.939 | 0.477 (inactive)
COCCOC(=O)N1C(=O)[C@@]2(c3cc(C#Cc4ccc(OC)cc4)ccc31)[C@H](C(=O)NC[C@H](O)c1ccccc1)[C@H]1C(=O)O[C@H](c3ccccc3)[C@H](c3ccccc3)N1[C@@H]2c1ccc(O)cc1 | -0.24 | 0.711 | -0.862 | -2.08 | -2.34 | -2.11 | 1.54 (inactive) | -0.723 | 0.122 | 0.397 (inactive)
C[N+](C)(C)CCCC[C@@H]1NC(=O)[C@@H]2C[C@H](C(=O)O)[C@H](c3ccc(O)cc3)N2C1=O | -0.643 | 0.422 | 0.914 | 0.379 | -0.0923 | 0.0942 | -0.907 (inactive) | -0.142 | -0.454 | -0.246 (inactive)
O=C(CS)NCCCCCCNC(=O)[C@H]1C[C@H]2C(=O)N[C@@H](Cc3ccccc3)C(=O)N2[C@H]1c1cccc(OCCO)c1 | 0.0757 | -0.154 | 0.77 | 0.306 | 0.895 | -0.394 | 0.0403 (inactive) | -0.309 | -1.12 | 0.311 (inactive)
CCOc1cc(C(O)C2C=CC3C(=O)N(C4CCCCC4)C(=O)C3N2Nc2ccc(OC)cc2)ccc1O (stereo not given) | 0.366 | -0.786 | 0.772 | 0.26 | -0.141 | 0.551 | 0.283 (inactive) | -0.0341 | -1.87 | 0.265 (inactive)
CC(C)OC(=O)CC(=O)CC(O)c1cccc(C#N)c1 (stereo not given) | 1.59 | 0.136 | 0.886 | 0.387 | 0.518 | 0.575 | 0.837 (inactive) | 0.105 | -1.56 | 0.481 (inactive)
COC(=O)[C@@]1(Cc2ccccc2)[C@H]2c3cc(C(=O)N4CCCC4)n(Cc4ccsc4Br)c3C[C@H]2CN1C(=O)c1ccccc1 | -0.991 | 0.213 | -0.248 | -1.54 | -3.59 | 1.6 | -0.205 (inactive) | -0.804 | -1.23 | -0.9 (inactive)
COC(=O)[C@@]1(Cc2ccccc2)[C@H]2c3cc(C(=O)N4CCCC4)n(C[C@H](O)CO)c3C[C@H]2CN1C(=O)c1ccccc1 | -1.11 | -0.154 | 0.0709 | 0.37 | 0.302 | 0.438 | -0.128 (inactive) | -0.0296 | -0.3 | -0.63 (inactive)
